Results: PubChem BioAssay (Tox21)
Unmarked numbers belong to inactive results. Records with an inconclusive call do not appear. A call without a number means that no potency is given here. Active and inactive are the calls of the source. Unless noted, the call rests on the fitted dose curve; in most records, active means well fitted curve in the direction sought with a large enough effect in the repeat runs; inconclusive means weak or mixed curves; inactive means no such curve, though single readings can be large; an effect the other way counts as inactive or inconclusive.

Assays:
[1] = qHTS assay to identify small molecule antagonists of the androgen receptor (AR) signaling pathway using the MDA cell line in the presence of 0.5 nM R1881 - cell viability counter screen (AID 1259242); further: nearly all actives have a fitted effect of over 45% in size; further: potency means the concentration at half of the fitted maximal effect
How it was run: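 Cells seeded at 3,000/well and allowed 5 hr at 37C, 0% CO2 before compound transfer and R1881 (0.5 nM final) addition; 16 hr later, live-cell protease fluorescence indicated cytotoxicity.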

[2] = qHTS assay to identify small molecule HDAC inhibitors (AID 1259364);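 further: wild-type HCT-116 cells with endogenous class I/II HDAC activity; top concentration of the series differs between compounds; nearly all actives have a fitted effect of over 45% in size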
How it was run: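 HCT-116 wt cells, 1,500/well, overnight attach. Compounds (DMSO) 2 h, 37 °C. HDAC-Glo I/II, 30 min RT. Luminescence.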

[3] = qHTS assay to identify small molecule HDAC inhibitors - cell viability counter screen (AID 1259365); further: nearly all actives have a fitted effect of over 50% in size; further: potency means the concentration at half of the fitted maximal effect
How it was run: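 To flag cytotoxic hits, 1,500 wild-type HCT-116 cells per well, plated the day before, receive test compounds for 2hr at 37 C before CellTiter-Glo reagent and a luminescence read.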

[4] = qHTS assay to identify small molecule agonists of the sonic hedgehog signaling (Shh) pathway - cell viability counter screen (AID 1259366); further: nearly all actives have a fitted effect of over 50% in size; further: potency means the concentration at half of the fitted maximal effect
How it was run: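 Fluorescence from CellTiter-Fluor reports live cells in this counter screen. NIH/3T3-derived Gli1-Luc reporter cells receive test compounds for 24hr at 37C; reagent goes in at 23hr.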

[5] = qHTS assay to identify small molecule antagonists of the sonic hedgehog signaling (Shh) pathway - cell viability counter screen (AID 1259367); further: nearly all actives have a fitted effect of over 55% in size; further: potency means the concentration at half of the fitted maximal effect
How it was run: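 Fluorescence read-out (CellTiter-Fluor, 1 hr at 37C) taken after 23 hr compound treatment of 3T3 Gli1-Luc cells stimulated with conditioned medium. Cells were seeded at 2,000 per well and pre-incubated 4 hr.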

[6] = qHTS assay to identify small molecule agonists of the sonic hedgehog signaling (Shh) pathway (AID 1259368; calls by dose curve;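 further: NIH/3T3-derived 3T3Gli1-Luc cells carrying a stable Gli1-driven firefly luciferase reporter; series mostly up to about 92 µM; nearly all actives have a fitted effect of over 15% in size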)
How it was run: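 Following a 24 hr incubation with DMSO-dissolved compounds at 37 C, 5% CO2, Gli1-Luc NIH/3T3-derived cells received luciferase reagent for 30 min at room temperature prior to luminescence measurement.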

[7] = molecular target: Estrogen receptor beta (Homo sapiens) (UniProt Q92731); experiment: qHTS assay to identify small molecule agonists of the estrogen receptor beta (ER-beta) signaling pathway (AID 1259377; active means well fitted activation curve with a large enough effect in the signal ratio in the repeat runs, not every such curve was filed as active; the % refers to the signal ratio; further: potency means the concentration at half of the fitted maximal effect)
Sequence of Estrogen receptor beta (Homo sapiens) (Q92731 whole entry, looked up): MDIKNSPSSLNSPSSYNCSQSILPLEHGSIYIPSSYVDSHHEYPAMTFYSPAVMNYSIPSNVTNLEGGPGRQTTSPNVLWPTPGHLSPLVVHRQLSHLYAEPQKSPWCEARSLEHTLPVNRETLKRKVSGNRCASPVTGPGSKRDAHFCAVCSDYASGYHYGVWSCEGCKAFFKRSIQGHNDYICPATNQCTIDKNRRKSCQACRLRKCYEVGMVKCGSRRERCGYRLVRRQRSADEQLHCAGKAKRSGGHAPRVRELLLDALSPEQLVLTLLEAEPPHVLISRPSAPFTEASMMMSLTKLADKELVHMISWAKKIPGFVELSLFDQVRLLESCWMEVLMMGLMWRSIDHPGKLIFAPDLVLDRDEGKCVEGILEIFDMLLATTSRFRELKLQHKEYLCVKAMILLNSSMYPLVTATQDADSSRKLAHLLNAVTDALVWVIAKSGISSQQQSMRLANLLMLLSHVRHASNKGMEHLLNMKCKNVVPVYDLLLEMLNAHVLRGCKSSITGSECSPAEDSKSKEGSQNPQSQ
How it was run: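 Screening used GripTite ER-beta-UAS-bla cells held in 2% charcoal-stripped FBS medium. After overnight (16 hr) compound incubation at 37C, beta-lactamase activity was detected with a FRET substrate by fluorescence.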

[8] = qHTS assay to identify small molecule agonists of the androgen receptor (AR) signaling pathway in the presence of an antagonist - cell viability counter screen (AID 1259379); further: nearly all actives have a fitted effect of over 25% in size; further: potency means the concentration at half of the fitted maximal effect
How it was run: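 Each compound was tested at 15 concentrations on MDA-kb2 cells in the presence of 3.0uM nilutamide. Viability was measured by CellTiter-Fluor fluorescence after a 16 hr incubation at 37C in a CO2-free atmosphere.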

[9] = qHTS assay to identify small molecule agonists of the estrogen receptor beta (ER-beta) signaling pathway - cell viability counter screen (AID 1259380); further: nearly all actives have a fitted effect of over 30% in size; further: potency means the concentration at half of the fitted maximal effect
How it was run: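 Compounds dissolved in DMSO were pin-transferred onto ER-beta-UAS-bla HEK293T cells that had settled 6 hr, and exposure ran 16 hr at 37C. Following the reporter read, CellTiter-Glo luminescence after 30 min at room temperature indicated cytotoxicity.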

[10] = qHTS assay to identify small molecule antagonists of the estrogen receptor beta (ER-beta) signaling pathway - cell viability counter screen (AID 1259382); further: series mostly up to about 92 µM; nearly all actives have a fitted effect of over 55% in size
How it was run: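 CellTiter-Glo ATP luminescence measured after the LiveBLAzer read in the same wells; ER-beta-UAS-bla HEK293T cells, 16 hr compound treatment with 1nM 17-beta-estradiol agonist at 37C, 5% CO2.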

[11] = qHTS assay to identify small molecule agonists of the estrogen receptor alpha (ER-alpha) signaling pathway in the presence of an antagonist - cell viability counter screen (AID 1259386);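 further: cells exposed to compounds for 22 h at 37 °C before the viability read; nearly all actives have a fitted effect of over 30% in size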; further: potency means the concentration at half of the fitted maximal effect
How it was run: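 Using estrogen-depleted VM7Luc4E2 cells, the 15-concentration compound series was applied together with 10.0nM ICI-182,780 and incubated 22hr at 37C/5% CO2. Cell viability was then scored by CellTiter-Fluor.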

[12] = molecular target: Estrogen receptor (Homo sapiens) (UniProt P03372); experiment: qHTS assay to identify small molecule antagonists of the estrogen receptor alpha (ER-alpha) signaling pathway using the BG1 cell line in the presence of 0.1 nM 17-beta-estradiol (AID 1259244); further: nearly all actives have a fitted effect of over 50% in size; further: potency means the concentration at half of the fitted maximal effect
Sequence of Estrogen receptor (Homo sapiens) (P03372 whole entry, looked up): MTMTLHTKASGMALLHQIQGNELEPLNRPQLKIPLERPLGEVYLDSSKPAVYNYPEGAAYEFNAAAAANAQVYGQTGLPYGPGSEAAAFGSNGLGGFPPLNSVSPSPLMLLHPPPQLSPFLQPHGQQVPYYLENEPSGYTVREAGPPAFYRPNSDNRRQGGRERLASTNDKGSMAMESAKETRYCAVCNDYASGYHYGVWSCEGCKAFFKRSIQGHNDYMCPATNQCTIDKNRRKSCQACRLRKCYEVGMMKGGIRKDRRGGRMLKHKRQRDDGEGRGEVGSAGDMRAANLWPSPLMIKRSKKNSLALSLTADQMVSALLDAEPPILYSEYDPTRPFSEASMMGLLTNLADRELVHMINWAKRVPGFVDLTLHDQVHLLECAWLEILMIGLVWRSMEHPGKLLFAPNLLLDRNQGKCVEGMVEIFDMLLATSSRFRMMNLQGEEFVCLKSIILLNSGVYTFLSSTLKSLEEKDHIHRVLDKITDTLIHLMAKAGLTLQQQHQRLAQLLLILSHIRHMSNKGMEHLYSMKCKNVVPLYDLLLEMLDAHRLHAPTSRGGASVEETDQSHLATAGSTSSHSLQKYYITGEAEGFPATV
How it was run: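 Luciferase signal from VM7Luc4E2 ERE-reporter cells, co-dosed with test compound and 0.1 nM final 17beta-estradiol for 22 h, read with ONE-Glo.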

[13] = qHTS assay to identify small molecule antagonists of the sonic hedgehog signaling (Shh) pathway (AID 1259369; calls by dose curve; further: nearly all actives have a fitted effect of over 45% in size; further: potency means the concentration at half of the fitted maximal effect)
How it was run: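 Read-out is luminescence from a firefly luciferase gene controlled by the Gli1 response element, in 3T3Gli1-Luc cells pre-incubated 4hr then exposed to compounds and conditioned medium for 24hr.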

[14] = molecular target: Estrogen receptor (Homo sapiens) (UniProt P03372); experiment: qHTS assay to identify small molecule agonists of the estrogen receptor alpha (ER-alpha) signaling pathway in the presence of an antagonist (AID 1259383; calls by dose curve; further: top concentration of the series differs between compounds; nearly all actives have a fitted effect of over 15% in size)
How it was run: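 Luminescent ERE-luciferase reporter, VM7Luc4E2 cells (endogenous ER-alpha); 10.0nM ICI-182,780 final; 15-point compound titration; 22hr at 37C; ONE-Glo, 30min RT.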

[15] = qHTS assay to identify small molecule agonists or antagonists of the thyroid stimulating hormone receptor (TSHR) signaling pathway - wild type cell line counter screen (AID 1259384; calls by dose curve)
How it was run: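 Wild-type Hek293 cells, 800/well, 18 h at 37C, then compound with Ro20-1724 for 30 min RT. cAMP by HTRF (cAMP-d2/anti-cAMP cryptate), 1 h RT, fluorescence read. 15 concentrations, triplicates.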

[16] = molecular target: Thyrotropin receptor (Homo sapiens) (UniProt P16473); experiment: qHTS assay to identify small molecule antagonists of the thyroid stimulating hormone receptor (TSHR) signaling pathway (AID 1259385; calls by dose curve; further: nearly all actives have a fitted effect of over 20% in size; further: potency means the concentration at half of the fitted maximal effect)
Sequence of Thyrotropin receptor (Homo sapiens) (P16473 whole entry, looked up): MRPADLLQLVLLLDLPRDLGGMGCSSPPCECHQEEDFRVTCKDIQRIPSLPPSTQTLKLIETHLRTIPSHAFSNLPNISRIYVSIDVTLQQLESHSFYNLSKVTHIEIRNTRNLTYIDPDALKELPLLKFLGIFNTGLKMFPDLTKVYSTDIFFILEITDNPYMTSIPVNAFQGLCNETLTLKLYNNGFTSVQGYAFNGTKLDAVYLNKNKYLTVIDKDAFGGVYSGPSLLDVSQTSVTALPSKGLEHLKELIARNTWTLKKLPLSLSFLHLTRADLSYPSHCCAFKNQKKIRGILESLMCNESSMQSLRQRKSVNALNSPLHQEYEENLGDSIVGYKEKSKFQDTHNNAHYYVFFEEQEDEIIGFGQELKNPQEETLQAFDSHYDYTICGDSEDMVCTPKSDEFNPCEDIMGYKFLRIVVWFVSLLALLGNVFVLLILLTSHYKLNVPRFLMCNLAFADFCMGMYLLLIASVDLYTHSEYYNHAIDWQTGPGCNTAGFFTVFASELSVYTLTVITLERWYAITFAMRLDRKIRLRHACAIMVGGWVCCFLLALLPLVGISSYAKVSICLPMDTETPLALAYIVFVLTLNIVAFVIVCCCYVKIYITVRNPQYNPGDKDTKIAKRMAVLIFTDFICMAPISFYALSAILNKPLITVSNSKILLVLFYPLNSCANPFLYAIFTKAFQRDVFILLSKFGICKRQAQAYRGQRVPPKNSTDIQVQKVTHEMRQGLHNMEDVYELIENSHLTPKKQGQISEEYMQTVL
How it was run: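 TSHR-HEK293 cells (800/well) plated 18 h, then compounds with Ro20-1724 and TSH at 1.5 ng/mL final, 30 min at room temperature. cAMP quantified by HTRF (cAMP-d2/anti-cAMP-cryptate, 1 h); 15 concentrations in triplicate.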

[17] = qHTS assay to identify small molecule phospholipidosis (PLD) inducers (AID 1259344; active means well fitted curve in the direction sought with a large enough effect; an effect the other way counts as inactive or inconclusive)
How it was run: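 Read-out is LipidTOX Red fluorescence (ex 595/em 615) imaged in HepG2 cells after 24 h compound exposure at 37 C, with Hoechst nuclear counterstain (ex 352/em 461) allowing per-cell normalisation.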

[18] = molecular target: Estrogen receptor beta (Homo sapiens) (UniProt Q92731); experiment: qHTS assay to identify small molecule antagonists of the estrogen receptor beta (ER-beta) signaling pathway (AID 1259378; active means well fitted inhibition curve with a large enough effect in the signal ratio in the repeat runs, not every such curve was filed as active; the % refers to the signal ratio; further: potency means the concentration at half of the fitted maximal effect)
How it was run: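 ER-beta-UAS-bla HEK293T cells in 2% charcoal-stripped FBS medium treated with compound plus 1nM final 17-beta-estradiol for 16 hr at 37C. Beta-lactamase reporter read by FRET substrate fluorescence after 2 hours at room temperature.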

[19] = molecular target: Androgen receptor (Homo sapiens) (UniProt P10275); experiment: qHTS assay to identify small molecule agonists of the androgen receptor (AR) signaling pathway in the presence of an antagonist (AID 1259381; calls by dose curve; further: nearly all actives have a fitted effect of over 15% in size)
Sequence of Androgen receptor (Homo sapiens) (P10275 whole entry, looked up): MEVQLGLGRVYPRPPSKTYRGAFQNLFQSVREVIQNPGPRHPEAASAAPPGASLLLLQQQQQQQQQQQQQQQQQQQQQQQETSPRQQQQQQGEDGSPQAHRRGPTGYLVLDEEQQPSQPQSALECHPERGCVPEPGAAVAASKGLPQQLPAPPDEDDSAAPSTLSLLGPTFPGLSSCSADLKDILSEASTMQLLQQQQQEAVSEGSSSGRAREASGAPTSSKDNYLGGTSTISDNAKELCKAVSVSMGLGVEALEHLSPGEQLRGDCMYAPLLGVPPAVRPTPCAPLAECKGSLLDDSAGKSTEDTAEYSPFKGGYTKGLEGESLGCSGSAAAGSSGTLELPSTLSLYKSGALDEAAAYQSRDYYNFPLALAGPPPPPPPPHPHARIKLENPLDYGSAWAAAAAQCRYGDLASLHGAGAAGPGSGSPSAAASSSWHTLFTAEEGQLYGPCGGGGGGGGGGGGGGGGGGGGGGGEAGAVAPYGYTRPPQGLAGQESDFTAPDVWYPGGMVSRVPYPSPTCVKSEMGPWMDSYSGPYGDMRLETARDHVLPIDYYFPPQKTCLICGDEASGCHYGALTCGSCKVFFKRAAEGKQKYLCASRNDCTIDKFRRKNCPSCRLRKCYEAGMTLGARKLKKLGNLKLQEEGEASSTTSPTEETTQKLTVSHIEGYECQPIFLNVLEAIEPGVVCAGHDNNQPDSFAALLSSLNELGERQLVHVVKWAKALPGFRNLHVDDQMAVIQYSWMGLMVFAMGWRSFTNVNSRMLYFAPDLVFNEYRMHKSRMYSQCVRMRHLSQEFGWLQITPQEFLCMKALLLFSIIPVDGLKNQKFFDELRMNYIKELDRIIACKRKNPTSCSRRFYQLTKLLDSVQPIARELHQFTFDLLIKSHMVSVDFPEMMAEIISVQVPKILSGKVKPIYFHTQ
How it was run: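 Plated MDA-kb2 cells (3,000/well) were pre-incubated 5hr, given nilutamide (3.0uM final) or buffer, then dosed with compounds in DMSO at 15 concentrations. Luciferase activity was quantified by luminescence after 16hr at 37C.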

| SMILES | Potency [1] | Potency [2] | Potency [3] | Potency [4] | Potency [5] | Potency [6] | Potency [7] | Potency [8] | Potency [9] | Potency [10] | Potency [11] | Potency [12] | Potency [13] | Potency [14] | outcome [15] | Potency [16] | outcome [17] | Potency [18] | Potency [19] |
| --- | --- | --- | --- | --- | --- | --- | --- | --- | --- | --- | --- | --- | --- | --- | --- | --- | --- | --- | --- |
| COc1ccccc1N=Nc1c(S(=O)(=O)O)cc2cc(S(=O)(=O)O)cc(NC(C)=O)c2c1O | 25.7 µM (active) | inactive | 25.7 µM (active) | 25.7 µM (active) | 25.7 µM (active) | inactive | inactive | 25.7 µM (active) | inactive | inactive | 22.9 µM (active) | – | – | – | – | – | – | – | – |
| NC(=O)N(O)[C@@H]1COc2cc(OCc3ccccc3)ccc21 | inactive | – | inactive | inactive | – | inactive | inactive | inactive | inactive | inactive | inactive | 43.3 µM (active) | inactive | inactive | inactive | inactive | – | – | – |
| CCCCCCCC/C=C\CCCCCCCC(=O)OC(CO)CO | inactive | inactive | inactive | inactive | inactive | inactive | inactive | – | – | – | inactive | – | – | – | – | – | – | – | – |
| C=CC(C)(C)CC(=O)OC | inactive | inactive | inactive | inactive | inactive | inactive | – | – | 5.46 µM (active) | inactive | – | – | 27.4 µM (active) | – | inactive | inactive | – | – | – |
| C/C=C/C=C/CCCCCCCO | inactive | – | inactive | – | – | – | – | inactive | – | inactive | – | inactive | – | – | inactive | inactive | – | – | – |
| CC(=O)Oc1ccc2c(c1)CC[C@@H]1[C@@H]2CC[C@]2(C)[C@@H](O)CC[C@@H]12 | inactive | inactive | inactive | inactive | inactive | inactive | 0.0008 µM (active) | inactive | inactive | – | inactive | – | 1.19 µM (active) | – | inactive | inactive | inactive | – | – |
| N#C/C(=C1\SCC(c2ccccc2Cl)S1)n1ccnc1 (stereo not given) | inactive | inactive | inactive | inactive | inactive | inactive | inactive | inactive | inactive | inactive | inactive | – | – | – | inactive | inactive | inactive | inactive | inactive |
| O=C(NCCCN1CCOCC1)c1ccc(Cl)cc1 | inactive | – | inactive | inactive | inactive | inactive | – | inactive | inactive | inactive | inactive | inactive | inactive | inactive | inactive | inactive | – | – | – |
| CCOc1cc(N)c(Cl)cc1C(=O)NCC1CN(Cc2ccc(F)cc2)CCO1 (stereo not given) | inactive | – | inactive | inactive | inactive | inactive | inactive | inactive | 2.37 µM (active) | inactive | – | inactive | inactive | – | inactive | inactive | – | – | – |
| N#C/C(=C1/SC[C@@H](c2ccc(Cl)cc2Cl)S1)n1ccnc1 | inactive | – | inactive | inactive | inactive | inactive | inactive | – | inactive | inactive | inactive | – | – | – | inactive | – | inactive | – | – |
| CC[C@@H]([C@H](C)O)n1ncn(-c2ccc(N3CCN(c4ccc(OC[C@@H]5CO[C@@](Cn6cncn6)(c6ccc(F)cc6F)C5)cc4)CC3)cc2)c1=O | 26.6 µM (active) | – | inactive | inactive | inactive | inactive | inactive | 11.9 µM (active) | 4.22 µM (active) | – | inactive | – | – | – | inactive | 29.8 µM (active) | inactive | 5.96 µM (active) | – |
| CCCCN(CCCC)CCCOC(=O)c1ccc(N)cc1 | inactive | inactive | inactive | inactive | inactive | inactive | inactive | inactive | – | – | – | – | inactive | – | inactive | – | – | – | – |
| CCCCC/C(=C\c1ccccc1)CO | inactive | inactive | inactive | inactive | inactive | inactive | inactive | inactive | – | inactive | inactive | – | – | – | inactive | inactive | – | – | – |
| CN(C)CCOC1=Cc2ccccc2Sc2ccc(Cl)cc21 | inactive | – | inactive | – | inactive | inactive | – | inactive | 26.6 µM (active) | – | – | inactive | – | inactive | inactive | – | – | – | – |
| CC(C)CCCCCOC(=O)CCCCC(=O)OCCCCCC(C)C | inactive | inactive | inactive | inactive | inactive | – | inactive | inactive | inactive | inactive | inactive | – | inactive | – | inactive | inactive | – | inactive | – |
| O=C(O)c1snc(Cl)c1Cl | inactive | inactive | inactive | inactive | inactive | inactive | inactive | inactive | inactive | inactive | inactive | – | inactive | – | inactive | inactive | – | inactive | – |
| CCCCCCCC/C=C\CCCCCCCC(=O)OC | inactive | inactive | inactive | inactive | inactive | inactive | – | inactive | inactive | – | inactive | – | – | – | inactive | inactive | – | inactive | – |
| CCOC(=O)c1ccccc1C | inactive | – | – | inactive | inactive | inactive | inactive | inactive | – | – | inactive | inactive | inactive | – | inactive | – | – | – | – |
| CCCC1C(CC)=CC(CC)=CN1c1ccccc1 (stereo not given) | 48.6 µM (active) | inactive | inactive | inactive | inactive | inactive | inactive | 48.6 µM (active) | inactive | – | – | – | – | – | inactive | inactive | – | – | – |
